Most compounds without a hit are left out; they make up all but 19% or so of the library.
DT40 TDP1 no CPT = qHTS for Inhibitors of human tyrosyl-DNA phosphodiesterase 1 (TDP1): qHTS in cells in absence of CPT. DT40 Tdp1-/- hTDP1 cells, no CPT, ATP luminescence, 48 h. Potency, µM (highest dose often 46.2 µM), without a hit: top-dose activity change, negative = growth inhibition, most hits filed as inhibitors. 420,000 compounds, 15% hits; note: potency is the fitted concentration of half-maximal effect; % is set by controls: 0 for no effect and ±100 for the full control effect; nearly all actives have a fitted effect of over 55% in size
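Chicken DT40 Tdp1-/- cells complemented with human TDP1, screened without camptothecin (DMSO vehicle only), 400 cells/well. Compounds pin-transferred, cells incubated at 37 °C for at least 48 hr. Growth read as ATP-dependent luminescence (CellTiter-Glo, 30 min at RT).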
DT40 TDP1 CPT = DT40-hTDP1 cell growth loss with CPT; 420,000 compounds, 12% hits; Potency, µM (top dose mostly 46.2 µM), inactives show at the highest dose activity change, negative = growth inhibition, usual class: inhibitors; AID 686979; chicken DT40 Tdp1-/-;hTDP1 cells + 20 nM CPT, ATP luminescence, 48 h; note: potency is the fitted concentration of half-maximal effect; % is set by controls: 0 for no effect and ±100 for the full control effect; nearly all actives have a fitted effect of over 55% in size
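Cell growth measured by CellTiter-Glo luminescence after a minimum 48 h, 37 C compound exposure with 20 nM CPT in Tdp1-knockout DT40 cells stably expressing hTDP1, seeded 400/well; qHTS titration format.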
TGFb inhibitor = TGF-b pathway inhibition. HepG2 CAGA-GFP TGF-b/SMAD3 reporter, GFP fluorescence, 18 h; TGF-beta stimulated, 500 pg/mL final. Potency, µM (titrated, usually from 46.1 µM), inactives show at the top dose activity, negative = inhibition, most hits filed as inhibitors. 410,000 compounds, 1.2% hits; note: potency is the fitted concentration of half-maximal effect; % is set by controls: 0 for no effect and ±100 for the full control effect; nearly all actives have a fitted effect of over 65% in size
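HEPG2 CAGA-GFP, 1000 cells/well; 2 h settle, 37 C; cpd via pin tool; TGF-b 500 pg/mL final; 18 h, 37 C; GFP imaging ex488/em500-530; %Activity normalised to -TGF-b and +DMSO controls; CRC fit, curve class.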
HepG2 tox = kills HepG2 cells in TGF-b inhibitor counter-screen; Potency, µM (titrated, usually from 46.1 µM), without a hit: top-dose activity change, negative = cytotoxicity, hits mostly cytotoxic; HepG2 CAGA-GFP viability, ATP luminescence, 18 h; AID 588856; 410,000 compounds, 0.76% hits; note: potency is the fitted concentration of half-maximal effect
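HepG2 CAGA-GFP cells (1000/well, DMEM with 1% FBS) received compound, then TGF-beta at 500 pg/mL final, and were incubated 18 hours at 37 degrees C. Viability was read by CellTiter-Glo luminescence. Media-only wells were set as complete cell-killing and DMSO as no toxicity.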
IL1B secr inh = inhibitors of inflammasome signaling (IL-1 beta secretion) | THP-1 LPS/ATP IL-1B secretion, AlphaLISA, 16 h; stronger effect = lower value | activity change, % at 57.5 µM | 360,000 compounds, 4.7% hits | AID 743279; in the data active = activity change below about -50%; inconclusive = mostly about -30% to -49%; note: % is set by controls: 0 for no effect and ±100 for the full control effect
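THP-1 cells pretreated 1 hr with compounds (up to 57.5 uM final), then stimulated with LPS (250 ng/mL final) plus ATP (1.25 mM final); secreted IL-1B measured by AlphaLISA after 16 hr, decreased signal indicating inhibition.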
TDP1 inh = inhibitors of human tyrosyl-DNA phosphodiesterase TDP1 | 350,000 compounds, 0.28% hits | Q9NUW8 | Potency, µM (doses to about 130 µM), for the others: top-dose activity change, negative = inhibition, most hits filed as inhibitors | recombinant TDP1, AlphaScreen DNA substrate cleavage; note: potency is the fitted concentration of half-maximal effect; % is set by controls: 0 for no effect and ±100 for the full control effect; nearly all actives have a fitted effect of over 40% in size
Target sequence (Q9NUW8 whole entry, looked up): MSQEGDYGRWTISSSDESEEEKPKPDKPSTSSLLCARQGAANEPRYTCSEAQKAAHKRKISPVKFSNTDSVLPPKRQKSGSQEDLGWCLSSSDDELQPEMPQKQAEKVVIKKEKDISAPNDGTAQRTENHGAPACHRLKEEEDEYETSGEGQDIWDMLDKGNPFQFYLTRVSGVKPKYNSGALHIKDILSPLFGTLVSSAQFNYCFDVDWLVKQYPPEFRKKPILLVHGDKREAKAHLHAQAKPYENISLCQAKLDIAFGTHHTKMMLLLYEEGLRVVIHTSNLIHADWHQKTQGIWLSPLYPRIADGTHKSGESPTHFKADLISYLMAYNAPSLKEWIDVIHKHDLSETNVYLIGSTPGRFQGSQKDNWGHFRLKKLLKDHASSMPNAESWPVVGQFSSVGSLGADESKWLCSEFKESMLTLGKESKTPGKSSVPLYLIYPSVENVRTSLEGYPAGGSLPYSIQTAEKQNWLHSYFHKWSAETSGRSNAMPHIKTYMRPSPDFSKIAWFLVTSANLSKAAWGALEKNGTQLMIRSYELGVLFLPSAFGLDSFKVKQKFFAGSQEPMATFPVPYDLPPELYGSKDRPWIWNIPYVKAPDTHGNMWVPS
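Recombinant human Tdp1 (E. coli-expressed, 1 nM final) preincubated with compounds 15 min at room temperature, then 5'-biotin/3'-phosphotyrosine-FITC DNA substrate (15 nM final) added for 5 min. AlphaScreen beads (10 ug/ml final) added 10 min; cleavage lowers signal.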
* hit, by the source's call; ? = inconclusive; · = not tested or not shown; [ ] = remark or other dose. Unless noted, calls come from the whole dose curve; as a rule, active = well fitted curve in the direction sought with a large enough effect; inconclusive = small, poorly fitted or top-dose-only effect, or another doubt; inactive = no such curve, though single readings can be large; an effect the other way counts as inactive or inconclusive.

SMILES | DT40 TDP1 no CPT | DT40 TDP1 CPT | TGFb inhibitor | HepG2 tox | IL1B secr inh | TDP1 inh
COc1ccc(OCC2NCCc3cc(OC)c(OC)cc32)cc1 (centres undefined) | ? | ? | -27% | -21% | -6 | 1%
COc1ccc(N2CC(NC(=O)COc3ccc4ccccc4c3)CC2=O)cc1OC (centres undefined) | -23% | -27% | 6% | -1% | · | 5%
C=CCOc1nc2c(c(=O)n(C)c(=O)n2C)n1C | 9% | -10% | -3% | 8% | 9 | 1%
C=C(C)COc1ccc(-c2n[nH]c(C)c2-c2ccc(Br)cc2)c(O)c1 | ? | 18µM* | 13µM* | 14µM* | -92* | 1%
COc1ccc(S(=O)(=O)Nc2ccc3c(c2)sc(=O)n3C)cc1Cl | 18µM* | 23µM* | ? | -35% | · | 2%
O=C(COC(=O)CNS(=O)(=O)c1ccccc1)Nc1ncc(Cl)cc1Cl | 6.5µM* | 6% | 0% | 2% | -16 | -7%
CCN(CC)c1cc(C)c2cc(NC(=O)/C=C/c3ccccc3OC(C)C)ccc2n1 | 23µM* | ? | ? | -24% | · | 0%
CCC1CN(C(=O)N2CCC(C(=O)NCc3ccc(N(C)C)cc3)CC2)c2ccccc2O1 (centres undefined) | ? | 16µM* | -19% | 7% | · | 3%
Cc1nn(-c2ccccc2)c2c1N(CC(=O)N1CCN(c3ccc(F)cc3)CC1)C(=O)CS2 | 21µM* | ? | -13% | -2% | · | 5%
CC1(C)CC(=O)C2=C(C1)OC(N)=C(C#N)C21C(=O)N2CCCc3cccc1c32 (centres undefined) | -10% | -11% | -2% | -12% | -7 | 3%
COc1ccc(C2c3cc(OC)c(OC)cc3CC(=O)N2c2ccc(C)c(F)c2)cc1 (centres undefined) | 3.7µM* | 3.3µM* | ? | -25% | · | 10%
COc1ccc(C)cc1NC(=S)NC12CN3CN(CN(C3)C1)C2 | · | · | · | · | · | 2%
NC(=S)N=Nc1c(O)[nH]c2cc(F)c(F)cc12 | ? | -10% | -4% | -5% | 0 | 3%
COc1ccccc1CNC(=O)c1ccc(-c2ccccc2C(F)(F)F)o1 | 21µM* | 21µM* | ? | -51% | -15 | -3%
O=C(Nc1cccc(F)c1)N1CCCC2(CCN(C(=O)c3ccncc3)CC2)C1 | 0.15µM* | 0.13µM* | · | · | · | ·
O=C(N/N=C/C=N/NC(=O)c1ccco1)c1ccco1 | 0% | -19% | 0% | -3% | 10 | 0%
C=CCn1c(SCC(=O)N(CCOC)c2c(N)n(CC(C)C)c(=O)[nH]c2=O)nc2ccccc21 | -3% | 6% | 6% | -5% | 16 | -2%
COC(=O)C1C(C)OC(=O)NC1c1ccccc1 (centres undefined) | · | · | · | · | · | 9%[21 µM]
CCCCCCCCCC[n+]1ccc(/C=C/c2c(C)[nH]c3ccccc23)c2ccccc21 | 1µM* | 0.79µM* | 2.5µM* | 3.2µM* | · | ·
COc1ccc(C(NC(=O)CC(C)C)c2c(O)ccc3ccccc23)cc1 (centres undefined) | ? | ? | ? | -7% | -15 | ·
COc1ccc(O)c(/C=N/NC(=O)CCC(=O)Nc2cccc(C)c2)c1 | 21µM* | 21µM* | 5% | -6% | 113 | ·
CCOC(=O)CSc1nc2ccc(NC(=O)COc3ccccc3)cc2s1 | -19% | ? | -6% | -23% | · | -3%
COc1ccc(C)cc1NC(=O)C(NS(=O)(=O)c1cccs1)c1ccccc1 (centres undefined) | ? | -19% | -6% | -6% | · | 5%
Cc1nc(NC(=O)COC(=O)C2CC3CCCC(C2)C3=O)c(Cl)cc1Cl (centres undefined) | 1% | -20% | 3% | 7% | 4 | 0%
O=c1[nH]nc(Cc2ccc(-c3cccc(Cl)c3)o2)c2ccccc12 | ? | 16µM* | -5% | -25% | 53 | 0%
SMILES | DT40 TDP1 no CPT | DT40 TDP1 CPT | TGFb inhibitor | HepG2 tox | IL1B secr inh | TDP1 inh
COc1ccc(Cl)cc1NC(=O)Cn1nc(Cc2ccncc2)c2ccccc2c1=O | 23µM* | ? | ? | -36% | · | -1%
O=C(Nc1ccc2c(c1)OCCO2)C1CCCN(S(=O)(=O)c2cccs2)C1 (centres undefined) | ? | 13µM* | 4% | -5% | 7 | 4%
COC(=O)CSc1nc(C)c(C(=O)Nc2ccccc2C)c(-c2ccc(Cl)cc2)c1C#N | ? | ? | -3% | -14% | -76* | -2%
COc1ccc(N=Nc2ccc(O)c3ncccc23)cc1 | 1.5µM* | 2.1µM* | ? | -4% | 93 | -1%
CCc1ccc(-c2nc(CSCC(=O)NCc3ccc(C)cc3)c(C)o2)cc1 | ? | ? | ? | -27% | · | 3%
COc1ccc(NC(=O)CSc2nc3ccccc3c(=O)n2CCCN2CCC(C)CC2)c(OC)c1 | ? | -8% | -5% | -7% | -62* | -8%
Cc1ccc2c(c1)c(=O)c(C(=O)c1ccncc1)cn2CC(=O)Nc1c(C)cccc1C | -15% | 0% | -1% | -15% | · | -2%
CCOC(=O)c1c(S(=O)(=O)N2CCC(C(=O)Nc3ccccc3OC)CC2)c(C)n(CC)c1C | 16% | -9% | -1% | 1% | · | 1%

Screens (PubChem)
